Screening data: PubChem, National Center for Advancing Translational Sciences (NCATS)
Tau FP inhib: qHTS for Inhibitors of Tau Fibril Formation, Fluorescence Polarization | Microtubule-associated protein tau (Homo sapiens), P10636 | 0.39% of 280,000 active | K18 P301L tau heparin fibrillization, Alexa594 FP, 6 h | AID 1468, 2008 | Potency, µM (highest dose often 57.7 µM), without a hit: top-dose activity, negative = inhibition, actives largely listed as inhibitors; note: nearly all actives have a fitted effect of over 55% in size
Target sequence (P10636 561-689 P618L limits assumed): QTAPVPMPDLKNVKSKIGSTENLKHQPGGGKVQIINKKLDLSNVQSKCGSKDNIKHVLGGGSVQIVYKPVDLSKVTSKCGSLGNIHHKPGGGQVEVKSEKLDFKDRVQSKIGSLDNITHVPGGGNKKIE
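Human tau K18 […] P301L fragment, 15 uM unlabeled plus 0.24 uM Alexa 594-labeled tau (final), with compound and 20 uM heparin in 100 mM sodium acetate pH 7; 6 hr at 37 C, then Alexa 594 FP read.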
Tau fluor counter: Counterscreen qHTS for Inhibitors of Tau Fibril Formation, Fluorescence Polarization; tau K18 P301L Alexa594 fluorescence, heparin fibrillization; Potency, µM (highest dose often 57.7 µM), for inactives: at the highest dose activity change, negative = decrease; 0.93% of 280,000 active; AID 1463, 2008; note: nearly all actives have a fitted effect of over 55% in size
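Human K18 P301L tau (15 uM unlabeled plus 0.24 uM Alexa 594-labeled, final) in 100 mM sodium acetate pH 7 was mixed with compound and 20 uM heparin and incubated 6 hr at 37 C.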
TR SRC2 fluor cs: Total Fluorescence Counterscreen for Inhibitors of the Interaction of Thyroid Hormone Receptor and Steroid Receptor Coregulator 2; TRb/SRC2 Texas Red total fluorescence interference; Potency, µM (top dose mostly 106 µM), without a hit: top-dose fluorescence change, negative = quenching; 0.29% of 280,000 active; AID 1479, 2009; active = well fitted curve in either direction with a large enough effect; inconclusive = small, poorly fitted or top-dose-only effect
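Flags fluorescent or light-absorbing compounds by total fluorescence, S + 2P, at 555 nm excitation and 632 nm emission. Mixture: 20 nM Texas Red SRC2 peptide, 0.6 uM human TRb LBD, 1 uM T3, 5% DMSO; compound exposure 5 h at ambient temperature.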
TRb SRC2 PPI: qHTS for Inhibitors of the Interaction of Thyroid Hormone Receptor and Steroid Receptor Coregulator 2 | Thyroid hormone receptor beta (Homo sapiens), P10828 | TRbeta-SRC2 peptide binding, fluorescence polarization; receptor liganded with 1 µM T3 | Potency, µM (series often up to 106 µM), inactives show at the highest dose activity change, negative = inhibition, hits mostly inhibitors | 0.065% of 280,000 active | AID 1469, 2008;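 note: plate controls were bound peptide for no effect and peptide without receptor for full effect; nearly all actives have a fitted effect of over 50% in size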
Target sequence (P10828 whole entry, looked up): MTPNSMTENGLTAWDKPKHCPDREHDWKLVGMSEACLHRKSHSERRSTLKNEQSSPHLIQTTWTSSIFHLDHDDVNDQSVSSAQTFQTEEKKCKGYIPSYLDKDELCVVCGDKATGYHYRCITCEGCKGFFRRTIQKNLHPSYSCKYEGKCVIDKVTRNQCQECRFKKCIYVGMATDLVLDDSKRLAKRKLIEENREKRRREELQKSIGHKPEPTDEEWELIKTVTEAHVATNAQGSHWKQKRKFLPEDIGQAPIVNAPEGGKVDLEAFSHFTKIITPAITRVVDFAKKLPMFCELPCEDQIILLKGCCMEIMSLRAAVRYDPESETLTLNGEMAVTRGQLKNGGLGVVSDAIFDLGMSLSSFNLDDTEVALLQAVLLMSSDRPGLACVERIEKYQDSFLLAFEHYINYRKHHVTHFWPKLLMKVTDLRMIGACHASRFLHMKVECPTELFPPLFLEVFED
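A fluorescence polarization screen tested compounds at multiple concentrations against complex formation between 0.6 uM TRb ligand-binding domain and 20 nM Texas Red SRC2 peptide, with 1 uM T3 present; readout after 5 hr.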
Tau fibril ThT: qHTS for Inhibitors of Tau Fibril Formation, Thioflavin T Binding. Microtubule-associated protein tau (Homo sapiens), P10636. recombinant tau K18 P301L (four-repeat tau fragment), heparin-induced fibrillization, ThT fluorescence. Potency, µM (titrated, usually from 57.4 µM), for the others: at the highest dose activity, negative = inhibition, hits mostly inhibitors. 2.1% of 270,000 active; note: nearly all actives have a fitted effect of over 55% in size
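Tau K18 P301L fragment (15 uM unlabeled plus 0.24 uM Alexa 594-labeled) in 100 mM sodium acetate pH 7 with compound, fibrillization induced by 20 uM heparin for 6 hr at 37 C. Thioflavin T (30 uM) added, fluorescence read after 1 hr (ex 450, em 510 nm).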
The depositor's hits bear a star; ? = inconclusive; / = not tested or not shown; [ ] = dose if it differs, or a comment. A selection: hits, their analogues and other compounds. The true share with any hit is near 3.1%. Unless noted, calls come from the whole dose curve; as a rule, active = well fitted curve in the direction sought with a large enough effect; inconclusive = small, poorly fitted or top-dose-only effect, or another doubt; inactive = no such curve, though single readings can be large; an effect the other way counts as inactive or inconclusive. Unless noted, % is set by controls: 0 for no effect and ±100 for the full control effect; potency is the fitted concentration of half-maximal effect.

SMILES	Tau FP inhib	Tau fluor counter	TR SRC2 fluor cs	TRb SRC2 PPI	Tau fibril ThT
O=C(c1ccc(Cl)cc1)c1ccc(Cl)cc1	/	/	-0.7%[201 µM]	-0.3%[201 µM]	/
COc1ccc(Nc2nc(-c3c(C)nc4ncccn34)cs2)cc1	-2.1%	?	-3.0%	-6.0%	8.91µM*
CC1CCN(c2ccc(/C=C(\C#N)c3nn(-c4ccccc4)c(N)c3C#N)cc2[N+](=O)[O-])CC1	-8.6%	?	-0.1%	-2.4%	?
CCCOC(=O)c1ccc(Oc2c(-c3ccc(OCC)cc3O)n[nH]c2C)cc1	?	7.94µM*[quencher]	0.4%	8.4%	-13.2%
O=C(CN1C(=O)COc2ccc(S(=O)(=O)N3CCOCC3)cc21)N1CCN(c2ccccc2F)CC1	-6.7%	-6.6%	-1.5%	-7.6%	1.3%
COc1ccc(C2(C(=O)c3ccccc3)C(=O)c3ccccc3C2=O)cc1	?	?	-2.0%	2.4%	14.1µM*
CC(=O)N1CCc2cc(C(=O)CN3CCN(c4ccccn4)CC3)ccc21	-8.8%	-17.8%	-0.4%	3.7%	/
CCCCN(C)c1ncnc2c1cnn2-c1cccc(Cl)c1	-5.0%	-15.1%	-2.4%	8.9%	?
Cc1ccccc1-n1c(=O)/c(=C\c2ccco2)s/c1=C(/C#N)C(=O)Nc1ccccc1	?	-29.4%	-9.7%	?	15.8µM*
CN(C)c1ccc(/C=N/N2C(=S)SC(C)(C)C2N(O)C(=O)Nc2ccc([N+](=O)[O-])cc2)cc1 (stereo unspecified)	5.6%	11.2µM*[quencher]	0.2%	8.9%	17.8µM*
O=C1C=C(Nc2ccccc2)C(=O)c2ccccc21	3.7%	-22.5%	0.0%	9.6%	?
CCc1ccccc1N(C)C(=O)Cn1cnc2sc(C)c(S(=O)(=O)N3CCC(C)CC3)c2c1=O	-13.8%	-19.0%	-0.8%	-4.3%	-3.7%
CCn1c(C)c(C(C)=O)c(N2CCN(c3ccccc3)CC2)nc1=S	?	-19.0%	6.4%	-6.1%	22.4µM*
CC(=O)c1ccc(NC(=O)Nc2ccc3c(c2)N(C)C(=O)CS3)cc1	-3.2%	12.6µM*[quencher]	-0.2%	0.9%	?
C=CCSc1nnc2nc3[nH]c4c(C)cccc4c3nn12	8.2%	-15.1%	-6.7%	-0.5%	15.8µM*
COc1ccc(Nc2nc3ccc(C)cc3nc2-n2nc(C)cc2C)cc1Cl	?	14.1µM*[quencher]	1.8%	4.5%	-10.3%
CC(/C=C(\NC(=O)c1ccccc1)C(=O)N=Nc1c(O)[nH]c2ccc(C)cc12)=C\c1ccccc1	-3.2%	?	-4.1%	-5.6%	20µM*
CC(=O)NC(CCS(C)(=O)=O)C(=O)Nc1cc(Cl)ccc1Cl (stereo unspecified)	-2.4%	-6.9%	-2.1%	-6.5%	-5.2%
CCOc1ccccc1N1CCN(Cc2cn[nH]c2-c2ccc(F)cc2)CC1	7.5%	-15.8%	1.4%	6.7%	-10.0%
CCc1ccc2ncc(S(=O)(=O)c3ccc(Cl)cc3)c(N3CCN(CC)CC3)c2c1	-0.5%	-15.0%	1.3%	-1.1%	-8.2%
C/C(=N\Nc1cc(-c2ccccc2)nc(-c2ccccc2)n1)c1ccc(O)c(C)c1	6.3%	1.2%	10.1%	13.1%	-1.7%
CC(=O)c1ccc(N2CCN(S(=O)(=O)c3ccc4[nH]c5c(c4c3)CCCCC5)CC2)cc1	-7.4%	?	-1.0%	5.6%	-13.1%
COc1ccc(CNS(=O)(=O)c2cc(C(=O)Nc3cc(Cl)cc(Cl)c3)ccc2F)cc1	3.55µM*	3.55µM*[quencher]	-0.2%	1.8%	7.6%
COc1ccccc1CNc1nc2nc(C)c(Cl)c(C)n2n1	-6.9%	-7.1%	0.0224µM*[quencher]	-18.3%[53 µM]	-3.7%
O=C(CCSCc1ccccc1Cl)NCCc1ccccc1	0.6%	-22.2%	0.2%	-11.8%	-16.3%
SMILES	Tau FP inhib	Tau fluor counter	TR SRC2 fluor cs	TRb SRC2 PPI	Tau fibril ThT
Cc1ccccc1NC(=O)CSc1cn(CC(=O)N(C(C)C)C(C)C)c2ccccc12	-4.2%	-8.4%	0.2%	-11.5%	-4.3%
COCCCN1C(=O)CS/C1=N\S(=O)(=O)c1ccccc1	1.7%	-11.0%	0.5%	8.7%	-6.5%
COC(=O)N1CC=CC1(C)C(=O)NCC1CC1 (stereo unspecified)	-2.5%	-13.2%	-1.5%	5.7%	-17.9%
COc1ccc(Cc2nnc(N=Nc3c(O)[nH]c4ccc(Br)cc34)[nH]c2=O)cc1	0.9%	-26.9%	-2.4%	2.0%	15.8µM*
CC1=CC(=O)c2ccccc2C1=O	?	7.08µM*[quencher]	-0.1%	0.7%	5.01µM*
COc1ccc(Nc2ccccc2N)cc1	?	-23.1%	?	1.0%	?
Nc1ccc2ncccc2c1N	?	?	-3.0%	4.9%	25.1µM*
O=C(Nc1ccc(O)c2c(=O)cc(-c3ccccc3Cl)oc12)c1cc(Cl)cc(Cl)c1	/	/	-2.1%	2.6%	/
COc1ccccc1NC1=C(NC(C)=O)C(=O)c2ccccc2C1=O	?	-29.0%	-3.4%	6.5%	20µM*
O=C(NCc1cccc(Br)c1)c1cccn1-c1nnc(N2CCCCC2)s1	6.9%	-20.3%	-0.9%	-2.8%	-7.9%
CCn1ncc(NC(=S)NCCc2ccc(OC)c(OC)c2)c1C(N)=O	0.3%	2.6%	2.3%	-5.7%	-1.2%
CCOC(=O)c1c(C)[nH]c(C)c1S(=O)(=O)N1CCC(C(=O)NCc2ccccc2)CC1	-6.7%	-7.4%	0.1%	-2.8%	-5.7%
O=C(CSc1ncn[nH]1)Nc1cc(S(=O)(=O)N2CCCC2)ccc1Cl	4.6%	4.9%	1.7%	-1.4%	-0.2%
Cc1cc(N2CCN(C)CC2)nc2ccc(NC(=O)Nc3cccc(Cl)c3)cc12	?	3.98µM*[quencher]	-19.0%	-2.1%	14.1µM*
Cn1cccc1/C=N/n1cnnc1	-1.4%	-7.2%	0.6%	7.3%	-4.4%
NSc1nc(N)c2nc(-c3ccccc3)c(-c3ccccc3)nc2n1	?	-19.3%	-2.6%	-5.7%	15.8µM*
Cc1ccc(-n2c(=O)c3sc4ccccc4c3n(CC(=O)NC3CCCC3)c2=O)cc1C	-5.3%	-11.0%	0.8%	-6.5%	4.7%
CCCCCNC(=O)c1c[nH]c2ccc(S(=O)(=O)N3CCC(C)CC3)cc2c1=O	7.94µM*	?	0.4%	4.6%	12.3%
COC(=O)c1ccc(Oc2coc3cc(OCc4ccc([N+](=O)[O-])cc4)ccc3c2=O)cc1	1.7%	-13.2%	9.2%	1.3%	?
C=Cc1cccc(C)c1	/	/	-0.1%	-0.8%	/
S=C(S)NCCNC(=S)S	/	/	?	-3.8%[201 µM]	/
COC(=O)c1cc(NC(=S)NCc2ccc(Cl)cc2)cc(C(=O)OC)c1	17.8µM*	14.1µM*[quencher]	0.1%	-8.3%	11.0%
